# This is part of a sample that, as a whole, favours compounds with a hit. Of some 79,000 tested, about 15% had one in any assay. Unmarked numbers belong to inactive results. The source made the active and inactive calls. Rule as the data show it: active = growth inhibition above about 70%; inactive = the rest.
# Experiments:
# [1] = NCI Yeast Anticancer Drug Screen. Data for the rad50 strain (AID 155);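 also: 0% = growth of vehicle-only cultures of the same strain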; conditions: S. cerevisiae rad50 strain growth inhibition, hits give high values
# Summary of the method: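 Growth of the mutant yeast was measured after compound exposure and referenced to vehicle-treated cultures.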
# [2] = NCI Yeast Anticancer Drug Screen. Data for the mec2-1 strain (AID 157); conditions: S. cerevisiae mec2-1 strain, hits give high values
# Summary of the method: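 Growth inhibition is read against vehicle-treated controls after compound exposure of the mec2-1 yeast strain, which is defective in DNA damage repair or cell cycle control.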
# [3] = NCI Yeast Anticancer Drug Screen. Data for the sgs1 mgt1 strain (AID 161);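 also: 0% = growth of cultures given vehicle only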; conditions: S. cerevisiae sgs1 mgt1 strain, hits give high values
# Summary of the method: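 Compounds are added to genetically altered yeast, and growth is compared with cultures given vehicle alone to give percent inhibition.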
# [4] = NCI Yeast Anticancer Drug Screen. Data for the cln2 rad14 strain (AID 165);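 also: 0% = growth equal to vehicle treated cultures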; conditions: S. cerevisiae cln2 rad14 strain, hits give high values
# Summary of the method: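 Growth inhibition, relative to vehicle-treated controls, is the read-out. The test organism is a yeast strain with defined genetic alterations, cln2 rad14.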
# [5] = NCI Yeast Anticancer Drug Screen. Data for the bub3 strain (AID 167); conditions: S. cerevisiae bub3 mutant strain, hits give high values
# Summary of the method: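 Whole-cell yeast assay. The mutant strain was incubated with compounds, and growth inhibition was determined by comparison with vehicle-treated cells.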
# [6] = NCI Yeast Anticancer Drug Screen. Data for the mlh1 rad18 strain (AID 175); conditions: S. cerevisiae mlh1 rad18 strain growth inhibition, hits give high values
# Summary of the method: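 Cells of a genetically altered yeast strain, deficient in DNA damage repair, were treated with compound. Their growth was then compared with that of vehicle-treated cultures to give inhibition.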
# [7] = at 5.0 µM (retest, dose inferred, filed as 0.5)
# [8] = at 50.0 µM (retest, dose inferred, filed as 5.0)
Compound,"growth inhibition [1, 7]","growth inhibition [1, 8]",growth inhibition ([1]; at 50.0 µM),"growth inhibition [2, 7]","growth inhibition [2, 8]",growth inhibition ([2]; at 50.0 µM),"growth inhibition [3, 7]","growth inhibition [3, 8]",growth inhibition ([3]; at 50.0 µM),"growth inhibition [4, 7]","growth inhibition [4, 8]",growth inhibition ([4]; at 50.0 µM),"growth inhibition [5, 7]","growth inhibition [5, 8]",growth inhibition ([5]; at 50.0 µM),"growth inhibition [6, 7]","growth inhibition [6, 8]",growth inhibition ([6]; at 50.0 µM)
O=[N+]([O-])c1c(Cl)ccc2nsnc12,24%,97% (active),99.4% (active),-27%,97% (active),99.2% (active),-14%,98% (active),98.8% (active),-56%,84% (active),98.6% (active),-49%,96% (active),98.5% (active),-50%,97% (active),99% (active)
O=C1C(Cl)=C(Nc2ccc(S(=O)(=O)O)cc2)C(=O)c2ccccc21,23%,99% (active),99.5% (active),33%,100% (active),99.6% (active),35%,100% (active),99.6% (active),12%,99% (active),99.3% (active),74% (active),99% (active),99.5% (active),26%,99% (active),99.4% (active)
O=C1C=CC(=NN=C(c2ccccc2)c2ccccc2)C=C1,-27%,-1%,55%,-16%,-21%,54.5%,-21%,-10%,38.1%,-27%,-17%,44%,-14%,-22%,63.9%,-38%,-2%,53%
Cc1[nH]nc(C(=O)N/N=C/c2cccs2)c1N=NN(C)C,73% (active),96% (active),97.2% (active),15%,98% (active),82.9% (active),19%,73% (active),97% (active),-3%,96% (active),99.3% (active),-1%,95% (active),87.6% (active),80% (active),98% (active),99% (active)
C[N+]1(Cc2ccc([N+](=O)[O-])cc2)CCC[C@H]1c1ccc[n+](Cc2ccc([N+](=O)[O-])cc2)c1 (some centres not stated),0%,27%,10.2%,-1%,13%,8.85%,-15%,-2%,65.1%,-7%,0%,63.2%,2%,11%,9.65%,-28%,24%,84.6% (active)
Cc1cc(N=Nc2ccncc2C)ccc1N,-69%,98% (active),92.5% (active),-50%,87% (active),52.5%,-34%,98% (active),75.6% (active),-45%,92% (active),48.9%,-40%,98% (active),89% (active),-72%,96% (active),66.7%
C(/C=C/CC=Nc1ccccc1)=Nc1ccccc1,3%,4%,4.4%,2%,3%,30.6%,0%,6%,12.1%,-4%,-4%,42.2%,-4%,-3%,-7.75%,7%,3%,-29.7%
CC(C)=CCC/C(C)=C/COc1ccc(/C=C2/C(=O)N(O)[C@@H](C)C(=O)N2O)cc1,51%,97% (active),80.8% (active),52%,98% (active),78.2% (active),66%,92% (active),78.9% (active),54%,89% (active),70.7% (active),68%,97% (active),83.3% (active),32%,96% (active),79.2% (active)
CCc1ccc(CC(=O)O)c2ccc3c(C)ccc(C)c3c12,15%,96% (active),98.9% (active),14%,98% (active),95.8% (active),14%,97% (active),98.6% (active),19%,93% (active),95.8% (active),11%,51%,63.5%,8%,96% (active),94.4% (active)

# From PubChem BioAssay (NCI)
